Test [1] is described as follows: Validation qHTS assay for inhibitors of Activation Induced Cytidine Deaminase (AID): UDG Counterscreen signal (AID 1347427; active = well fitted curve in the direction sought with a large enough effect; an effect the other way counts as inactive or inconclusive; note: 0% is about no effect). The method in brief:
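Counterscreen read of UDG activity (2 U/mL, 4/3x) in the FRET deamination format with AID (1 uM, 4/3x), DJC20/DJC23 substrates (250 nM, 4x), 4 h at room temperature. NaOH stop, fluorescence at 560 ex/665 em.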

The target of test [2] is Single-stranded DNA cytosine deaminase (Homo sapiens) (UniProt Q9GZX7). In words: Validation qHTS assay for inhibitors of Activation Induced Cytidine Deaminase (AID): AID signal (AID 1347429; active = well fitted curve in the direction sought with a large enough effect; an effect the other way counts as inactive or inconclusive; note: % is set by controls: 0 for no effect and ±100 for the full control effect). The method in brief:
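AID and UDG were combined and compounds added at final up to 114 uM, then DJC20/DJC23 FRET substrate was added for 4 hr at room temperature. NaOH was then added for 30 min before fluorescence was read at 540/590 nm.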

Test [3] in a line: Primary qHTS for inhibitors of SARS-S pseudo-typed particle cell entry (AID 1479145). For activity change, negative = inhibition: series mostly up to about 57 µM; % is set by controls: 0 for no effect and ±100 for the full control effect. Note: nearly all actives have a fitted effect of over 45% in size. To be noted: outcome: dose series up to 57.1 µM unless noted.
Test [4] can be described thus: Primary qHTS for Huh7 cytotoxicity: counterscreen for inhibitors of MERS-S pseudotyped particle cell entry (AID 1479147). To be noted: outcome: dose series up to 57.1 µM unless noted.
Test [5] is described as follows: qHTS to identify inhibitors of the type 1 interferon - major histocompatibility complex class I in skeletal muscle: primary screen against the NCATS Mechanism Interrogation Plate v5.0 (MIPE) Libary (AID 1347411; active = well fitted curve in the direction sought with a large enough effect; an effect the other way counts as inactive or inconclusive;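 note: plate controls were vehicle for no effect and reference inhibitor for full effect; nearly all actives have a fitted effect of over 65% in size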). Put shortly: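 Immortalized human C25cl48 myoblasts with HiBit knocked into endogenous HLA-B*08:01 were stimulated with 4.0 ng/ml IFN-beta and exposed to compounds (11-point 1:3 titration, top 46 uM final) for 24 hrs at 37 C; HiBiT lytic luminescence measured.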

Test [6] is described as follows: Primary qHTS for inhibitors of MERS-S pseudo-typed particle cell entry (AID 1479149). For activity change, negative = inhibition: series mostly up to about 57 µM; % is set by controls: 0 for no effect and ±100 for the full control effect. Note: nearly all actives have a fitted effect of over 60% in size. To be noted: outcome: dose series up to 57.1 µM unless noted.

The structures appear in SMILES notation. Values without a mark were called inactive. Inconclusive results are not listed. Active and inactive are the calls of the source. Unless noted, calls come from the whole dose curve.

Sequence of Single-stranded DNA cytosine deaminase (Homo sapiens) (Q9GZX7 whole entry, looked up): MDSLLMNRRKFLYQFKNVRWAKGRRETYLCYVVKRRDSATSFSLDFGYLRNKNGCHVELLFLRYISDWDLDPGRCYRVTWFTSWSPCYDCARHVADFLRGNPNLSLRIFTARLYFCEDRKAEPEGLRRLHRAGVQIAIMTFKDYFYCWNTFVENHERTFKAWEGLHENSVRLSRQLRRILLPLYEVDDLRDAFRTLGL

With `COc1ccc2c(c1)c(CCN1CCOCC1)c(C)n2C(=O)c1cccc(Cl)c1Cl`, the Potency entry in test [1] and in test [2] was “inactive” throughout.
Take `CC[C@H](C)[C@H]1O[C@]2(C=C[C@@H]1C)C[C@@H]1C[C@@H](C/C=C(\C)[C@@H](O[C@H]3C[C@H](OC)[C@@H](O[C@H]4C[C@H](OC)[C@@H](O)[C@H](C)O4)[C@H](C)O3)[C@@H](C)/C=C/C=C3\CO[C@@H]4[C@H](O)C(C)=C[C@@H](C(=O)O1)[C@]34O)O2`: the result in test [3] and in test [4] was inactive.
`CC1=C2C[C@H]3[C@@H](CC=C4C[C@@H](O)CC[C@@]43C)[C@@H]2CC[C@]12O[C@@H]1C[C@H](C)CN[C@H]1[C@H]2C`: in test [5], the molecule was called inactive.
For `O=C(OCCN1CCCCC1)C(O)(c1ccccc1)c1ccccc1`, the molecule was classed as inactive in test [3], in test [4] and in test [6].
For the molecule `C=CCN1CC[C@]23c4c5ccc(O)c4O[C@H]2/C(=N/NC(=O)c2ccccc2)CC[C@@]3(O)[C@H]1C5`, the Potency entry in test [1] and in test [2] was “inactive” each time.
Turning to `O=C/C=C/c1ccccc1`, the molecule was called inactive in test [3], in test [4] and in test [6].
Turning to `C/C(O)=C(\C#N)C(=O)Nc1cc(Br)ccc1Br`, the Potency entry in test [1] and in test [2] was “inactive” in each case.
For `CC[C@H]1CN2CC[C@H]1C[C@@H]2[C@@H](O)c1ccnc2ccc(OC)cc12`, the molecule was called inactive in test [4].
Consider `C[C@]12CC[C@H]3[C@@H](CCC4=C(O)C(=O)CC[C@@H]43)[C@@H]1CC[C@@H]2OC(=O)CCC1CCCC1`, for which the molecule was classed as inactive in test [4] and in test [6].
Turning to `CCCC(=O)OC(C(Cl)(Cl)Cl)P(=O)(OC)OC` (stereo not given), in test [4], the call was inactive. Moreover, the outcome in test [6] was “inactive [at 114 µM]”.
With `CCC1(C)CC(=O)NC(=O)C1`, the outcome in test [3] and in test [4] was “inactive [at 114 µM]” in each case. For the same molecule, the outcome in test [6] was inactive.
As to `CCCCCCCCCC(=O)O[C@H]1CC[C@H]2[C@@H]3CCC4=CC(=O)CC[C@]4(C)[C@H]3CC[C@]12C`, the result in test [3], in test [4] and in test [6] was inactive.
For the molecule `C[C@]12CC[C@H](OS(=O)(=O)O)CC1=CC[C@@H]1[C@@H]2CC[C@]2(C)C(=O)CC[C@@H]12`, the call in test [4] and in test [6] was inactive.
Take `CCC(=O)O[C@@](Cc1ccccc1)(c1ccccc1)[C@@H](C)CN(C)C`: the molecule was called inactive in test [4] and in test [6].
As for `Oc1ccc2c3c1O[C@H]1[C@@H](O)CC[C@@]4(O)[C@@H](C2)N(CC2CCC2)CC[C@]314`, the call in test [4] and in test [6] was inactive.
Consider `CCNCC(O)c1cccc(O)c1` (stereo not given), for which the call in test [4] and in test [6] was inactive.
With `C[C@]12CCC(=O)C=C1C=C[C@@H]1[C@@H]2CC[C@@]2(C)[C@H]1CC[C@@]2(O)CCC(=O)O`, the call in test [4] and in test [6] was inactive.
`CCCCCCC(=O)O[C@H]1CC[C@H]2[C@@H]3CC[C@H]4CC(=O)C=C(C)[C@]4(C)[C@H]3CC[C@]12C`: the molecule was classed as inactive in test [4] and in test [6].
`CCC1C(C)=NN=C(c2ccc(OC)c(OC)c2)c2cc(OC)c(OC)cc21` (stereo not given): the molecule was called inactive in test [3], in test [4] and in test [6].
Take `O=c1[nH]cc(N(CCCl)CCCl)c(=O)[nH]1`: the outcome in test [3], in test [4] and in test [6] was “inactive [at 114 µM]” in each case.
For the molecule `CCN(CC)C(=O)N[C@H]1C[C@@H]2c3cccc4[nH]cc(c34)C[C@H]2N(C)C1`, the molecule was classed as inactive in test [4] and in test [6].
Take `O=C1OC2(c3cc(Br)c(O)cc3Oc3c2cc(Br)c(O)[c]3[Hg])c2ccccc21` (stereo not given): the call in test [6] was inactive.
On to `CCC1(CC)C(=O)NC(=O)N(C)C1=O`, for which the molecule was classed as inactive in test [4] and in test [6].
Regarding `O=[N+]([O-])c1ccccc1`, the result in test [3], in test [4] and in test [6] was inactive.
Take `C=CC[C@]1(O)CC[C@H]2[C@@H]3CCC4=CCCC[C@@H]4[C@H]3CC[C@@]21C`: the outcome in test [3] and in test [4] was “inactive [at 114 µM]” each time. In test [6], the call was inactive.
`O=[N+]([O-])C(Br)(CO)CO`: the call in test [3], in test [4] and in test [6] was inactive.
Turning to `ClC1C(Cl)C(Cl)C(Cl)C(Cl)C1Cl` (stereo not given), the molecule was classed as inactive in test [4] and in test [6].
Consider `CCCCNCC(O)c1ccc(O)cc1` (stereo not given), for which the result in test [3], in test [4] and in test [6] was inactive.
For the molecule `CC(C)CCON=O`, the call in test [3], in test [4] and in test [6] was inactive.
As for `CC(=O)O[C@H]1CC[C@H]2[C@@H]3CCC4=CC(=O)CCC4=C3C=C[C@]12C`, the call in test [3], in test [4] and in test [6] was inactive.
Take `CCOC(=O)c1ccccc1C(=O)OCC`: the molecule was called inactive in test [3], in test [4] and in test [6].
With `CC[N+](C)(CC)CCOC(=O)C(O)(c1ccccc1)c1ccccc1`, the molecule was called inactive in test [3], in test [4] and in test [6].
With `CC1CCC(C(C)C)C(OC(=O)c2ccccc2N)C1` (stereo not given), the molecule was called inactive in test [3], in test [4] and in test [6].
For the molecule `FC(F)OC(F)(F)C(F)Cl` (stereo not given), the call in test [4] and in test [6] was inactive.
On to `CC(N)Cc1ccc(O)cc1` (stereo not given), for which the molecule was classed as inactive in test [3], in test [4] and in test [6].
In the case of `Cc1ccccc1-n1c(CF)nc2ccc(N)cc2c1=O`, the molecule was called inactive in test [4] and in test [6].
Regarding `CCNC1(c2cccs2)CCCCC1=O` (stereo not given), the result in test [3], in test [4] and in test [6] was inactive.
Take `c1ccc2sc(SNC3CCCCC3)nc2c1`: the call in test [3] and in test [4] was inactive. In addition, in test [6], the outcome was “inactive [at 114 µM]”.
In the case of `O=P(O)(O)C(Cl)(Cl)P(=O)(O)O`, in test [3], the activity change, negative = inhibition is -10.6% [at 5.34 µM]. The outcome in test [4] and in test [6] was “inactive [at 5.34 µM]” throughout.
Regarding `CC(C)(O)[C@@H]1[C@H]2OC(=O)[C@@H]1[C@]1(O)C[C@H]3O[C@]34C(=O)O[C@H]2[C@]14C`, the result in test [3], in test [4] and in test [6] was inactive.
In the case of `COc1cc2c(cc1OC)[C@@]13CCN4CC5=CCO[C@H]6CC(=O)N2[C@H]1[C@H]6[C@H]5C[C@H]43`, the result in test [3], in test [4] and in test [6] was inactive.

The values are drawn from PubChem BioAssay (NCATS).
